# Experimental data from PubChem BioAssay AID1492 (National Center for Advancing Translational Sciences (NCATS), 2009).
# Inconclusive results are not listed. Calls of active or inactive are those of the source. Calls come from the whole dose curve; as a rule, active = well fitted inhibition curve with a large enough effect; inconclusive = small, poorly fitted or top-dose-only effect; inactive = flat fitted curve, though single readings scatter.
# Target: Muscarinic acetylcholine receptor M1 (Rattus norvegicus) (UniProt P08482)
# Assay: Counterscreen Concentration-Response Assay for Antagonists of the Neuropeptide S Receptor: Muscarinic Receptor Calcium Signal Transduction.
# From the text: NIH Chemical Genomics Center [NCGC] NIH Molecular Libraries Probe Production centers Network [MLPCN] MLPCN Grant: X01-DA026210-01 Assay Submitter (PI): Heilig, Markus Alexander NCGC Assay Overview: Neuropeptide S receptor (NPSR), previously known as GPR154, is a recently de-orphanized G protein coupled receptor. Its endogenous ligand is the 20 amino acids peptide Neuropeptide S (NPS). […] NPS and its receptor are found in various tissues. Specifically they are highly expressed in brain areas that have been implicated in modulation of arousal, stress and anxiety. […] This change in intracellular calcium can be detected using a calcium indicator dye on a calcium imaging plate reader system (FDSS). […]
# NCGC Assay Protocol Summary: A Chinese hamster ovary (CHO) cell line stably expressing muscarinic acetylcholine M1 receptor (CHO-M1) was obtained from ATCC and maintained in F-12 Kaighn's media (Invitrogen, Carlsbad, CA, 21127) supplemented with 10 % FBS, 100 units/ml penicillin, 100 ug/ml streptomycin and 250 ug/ml geneticin at 37C, 5% CO2 in a humidified atmosphere. […] The assay was performed on a FDSS-7000 kinetic plate reader in 1536-well format. The maximums of kinetic fluorescence responses were converted into text files using the instrument's software data export utility. […] AC50 values were determined from concentration-response data modeled with the standard Hill equation. […]
smiles,measurement,value
O=c1[nH]c(=O)n(CCC2=CCCCC2)c(O)c1C=NC1CCN(Cc2ccccc2)CC1,outcome,inactive
